Screens deposited in PubChem by National Center for Advancing Translational Sciences (NCATS).
In the library only some 14% were active in any assay of this set; here they are far more common.
HADH2 inhib: blocks human hydroxyacyl-CoA dehydrogenase type II; AID 886; actives 3.4% (n = 73,000); Potency, µM (series often up to 57.1 µM), for inactives: top-dose activity change, negative = inhibition, actives largely listed as inhibitors; recombinant HADH2, NADH fluorescence, beta-hydroxybutyryl-CoA; Q99714; further: potency means the concentration at half of the fitted maximal effect; on the % scale 0 is the no-effect control and ±100 the full control effect; nearly all actives have a fitted effect of over 60% in size
Target sequence (Q99714 whole entry, looked up, one chain of several): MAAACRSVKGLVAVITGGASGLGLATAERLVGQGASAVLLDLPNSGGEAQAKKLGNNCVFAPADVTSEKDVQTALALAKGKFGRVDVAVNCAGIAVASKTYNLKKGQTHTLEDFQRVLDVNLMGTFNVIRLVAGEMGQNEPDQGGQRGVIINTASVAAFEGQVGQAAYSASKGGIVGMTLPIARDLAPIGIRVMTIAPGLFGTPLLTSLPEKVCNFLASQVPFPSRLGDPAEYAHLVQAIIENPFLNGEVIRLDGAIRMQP
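E. coli-expressed His-tagged HADH2 tested at 20 nM in alkaline Tris buffer (pH 9.0); oxidation of 90 uM beta-hydroxybutyryl-CoA with 1 mM NAD+ tracked fluorimetrically for 4 min.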
CRE-bla Fsk: CRE-bla signaling modulation under forskolin stimulation; CHO CRE-bla reporter (cAMP response element driving beta-lactamase), forskolin EC10, beta-lactamase ratio; Potency, µM (top dose mostly 38.2 µM), without a hit: top-dose activity change, negative = inhibition, usual class: activators; actives 2.5% (n = 71,000); active means well fitted activation curve with a large enough effect in the signal ratio, with a control signal flat, not every such curve was filed as active; inconclusive means small, poorly fitted or top-dose-only effect, or effect the other way, or a change in a side signal; the % refers to the signal ratio; further: potency means the concentration at half of the fitted maximal effect; % of control where 0% means no effect
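Cells were plated overnight at 37 °C, exposed to compound titrations plus EC10 NKH 477 for 3 h, then given CCF4 dye for 2 h at room temperature. Blue/green (460/530 nm) ratio was converted to %Activity and AC50 values calculated.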
AID923: qHTS Assay for Allosteric/Competitive Inhibitors of Caspase-1: Spectroscopic Profiling in AFC Spectral Region | compound fluorescence, AFC spectral region (405/520 nm) | Potency, µM (highest dose often 57.5 µM), for inactives: at the highest dose fluorescence increase, actives largely listed as activators | actives 1.1% (n = 75,000) | AID 923, 2007; further: potency means the concentration at half of the fitted maximal effect; 0% is about no effect
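Titrations up to 57 uM read every 20 sec for 3 min (405/520 nm) with 50 nM caspase 1 and 5 uM Ac-WEHD-AFC, pH 7.5 HEPES buffer. Fluorescence-vs-time intercept gave baseline, scaled against on-plate AFC standard.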
4-MU autofl: compound fluoresces in the 4-MU spectral region; compound autofluorescence, 340/450 nm, 4-MU equivalents; hits give high values; max dye-equivalent concentration, M; actives 11% (n = 59,000); AID 589; in the data active means max dye-equivalent concentration above about 10 nM; inconclusive means mostly about 1.1 nM to 9.6 nM
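Intrinsic fluorescence at 340/450 nm (ex/em) was read after 15 min at room temperature in pH 8.0, 100 mM Tris. Each compound concentration expressed as 4-MU-equivalent concentration from a six-point 4-MU standard series on each plate.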
HSD17B inhib: inhibitors of human HSD17B10 dehydrogenase; Q99714; recombinant HSD17B10, NADH fluorescence kinetic; Potency, µM (doses to about 57.1 µM), for the others: at the top dose activity change, negative = inhibition, actives largely listed as inhibitors; actives 7.6% (n = 75,000); AID 893;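 further: the protocol describes HADH2 (HSD17B10) and not the HSD17B4 of the title; potency means the concentration at half of the fitted maximal effect; on the % scale 0 is the no-effect control and ±100 the full control effect; nearly all actives have a fitted effect of over 70% in size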
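Enzyme plus compound, 15 min room temperature; substrate mix added (NAD+ 1 mM, beta-hydroxybutyryl-CoA 90 uM final); plates read kinetically for NADH fluorescence. HADH2 was His-tagged, E. coli-derived, 20 nM.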
A350 autofl: compound fluoresces in the Alexa 350 spectral region | Compound autofluorescence, 340/450 nm, Alexa 350 dye-equivalents; hits give high values | max dye-equivalent concentration, M | actives 11% (n = 59,000) | AID 590; in the data active means max dye-equivalent concentration above about 10 nM; inconclusive means mostly about 1.1 nM to 9.6 nM
Active calls of the source: *; [ ] = remark or other dose. Unless noted, the call rests on the fitted dose curve; in most records, active means well fitted curve in the direction sought with a large enough effect; inconclusive means small, poorly fitted or top-dose-only effect, or another doubt; inactive means no such curve, though single readings can be large; an effect the other way counts as inactive or inconclusive.

`CCn1nnc(-c2ccccc2NC(=O)c2cc(OC)c(OC)c(OC)c2)n1` gave HADH2 inhib 23%, CRE-bla Fsk 2.5µM*, AID923 -1%, 4-MU autofl inactive, HSD17B inhib 7% and A350 autofl inactive.
`CN(C)Cc1cc(C(C)(C)C)cc(CN(C)C)c1O` gave HADH2 inhib 3%[11.4 µM], CRE-bla Fsk -2%[7.6 µM], AID923 0%[11.5 µM], 4-MU autofl inactive, HSD17B inhib 4%[11.4 µM] and A350 autofl inactive.
`c1coc(C2Nc3ccccc3-c3nc4ccccc4n32)c1` (stereo not drawn) gave HADH2 inhib 16µM*, CRE-bla Fsk inconclusive, AID923 10%, 4-MU autofl 3.2e-06M*, HSD17B inhib 13µM* and A350 autofl 3.4e-06M*.
Screening CCOC(=O)Cn1c(CN(Cc2ccccc2)Cc2ccccc2)nc2c1c(=O)n(C)c(=O)n2C returned HADH2 inhib -8%, CRE-bla Fsk 1%, AID923 0%, 4-MU autofl inactive, HSD17B inhib 2% and A350 autofl inactive.
COc1cc(C(c2sc3nc(C)nn3c2O)N2CC(C)OC(C)C2)cc(OC)c1OC (stereo not drawn) was read as HADH2 inhib -6%, CRE-bla Fsk 13µM*, AID923 -1% and HSD17B inhib 1%.
For O=C(COC(=O)C1CCN(S(=O)(=O)c2cccs2)CC1)c1cc2ccccc2o1 the results were HADH2 inhib inconclusive, CRE-bla Fsk inconclusive, AID923 -1%, 4-MU autofl inactive, HSD17B inhib -12% and A350 autofl inactive.
CC(C)NC(=O)CSc1nnc(-c2ccc(S(=O)(=O)N3CCCC3)cc2)n1CC1CCCO1 (stereo not drawn) was read as HADH2 inhib 0%, CRE-bla Fsk -7%, AID923 2%, 4-MU autofl inactive, HSD17B inhib -20% and A350 autofl inactive.
For O=C(c1coc2ccccc2c1=O)N1CCN(c2cccc(C(F)(F)F)c2)CC1 the results were HADH2 inhib 1%, CRE-bla Fsk -16%, AID923 0%, 4-MU autofl inactive, HSD17B inhib 1% and A350 autofl inactive.
`O=C1CC(c2ccc(F)cc2)Cc2nc(NCc3ccco3)ncc21` (stereo not drawn) gave HADH2 inhib -5%, CRE-bla Fsk 4%, AID923 -2%, 4-MU autofl inactive, HSD17B inhib 1% and A350 autofl inactive.
For CCOC(=O)c1ccc(NC(=O)CCC(CC)C(=O)O)cc1 (stereo not drawn) the results were 4-MU autofl inactive and A350 autofl inactive.
Screening CC(=O)NC1=NC(=O)/C(=C/N2CCCCC2)S1 returned HADH2 inhib -2%, CRE-bla Fsk 17%, AID923 7%, 4-MU autofl 6.1e-08M*, HSD17B inhib -1% and A350 autofl 7.9e-08M*.
`COCCNC(=O)C(c1ccc(C)o1)N(C(=O)c1snc(C(N)=O)c1N)c1ccc(C)cc1` (stereo not drawn) gave HADH2 inhib -10%, CRE-bla Fsk -8%, AID923 4%, 4-MU autofl 8.6e-08M*, HSD17B inhib 32µM* and A350 autofl 7.3e-08M*.
`Cc1cc(=O)oc2c(C)c(OCC(=O)N(C)C)ccc12` gave HADH2 inhib 32µM*, CRE-bla Fsk 14%, AID923 -1%, 4-MU autofl inconclusive, HSD17B inhib 32µM* and A350 autofl inconclusive.
For NCCCCCCN the results were HADH2 inhib 1%, CRE-bla Fsk inconclusive, AID923 4% and HSD17B inhib 0%.
For COc1ccc(-c2oc3ncnc(NCCN4CCOCC4)c3c2-c2ccc(OC)cc2)cc1 the results were HADH2 inhib 33%, CRE-bla Fsk 19%, AID923 1%, 4-MU autofl 5.3e-08M*, HSD17B inhib 25µM* and A350 autofl 4e-08M*.
CCN(CC)c1ccc(NC(=O)C2CCCN(S(=O)(=O)c3cccnc3)C2)c(C)c1 (stereo not drawn) was read as HADH2 inhib -15%, CRE-bla Fsk -1%, AID923 0% and HSD17B inhib -5%.
`Cc1nc(NCc2ccco2)c2oc3ccccc3c2n1` gave HADH2 inhib -5%, CRE-bla Fsk 7.9µM*, AID923 0%, 4-MU autofl inactive, HSD17B inhib 26% and A350 autofl inactive.
O=C(O)CNc1ccc(C(=O)O)cc1 was read as HADH2 inhib 2%[11.4 µM], CRE-bla Fsk 1%[7.6 µM], AID923 1%[11.5 µM], 4-MU autofl inactive, HSD17B inhib -3%[11.4 µM] and A350 autofl inactive.
O=C(O)CCN1Cc2ccccc2C1=O was read as HADH2 inhib -11%, CRE-bla Fsk inconclusive, AID923 1%, 4-MU autofl inactive, HSD17B inhib -14% and A350 autofl inconclusive.
For O=S(=O)(c1cccs1)N1CCN(Cc2nc3ccccc3s2)CC1 the results were HADH2 inhib 6%, CRE-bla Fsk -3%, AID923 2%, 4-MU autofl inactive, HSD17B inhib 14% and A350 autofl inactive.
Cn1cccc1C(=O)N1CCC2(CCCN(Cc3ccccc3)C2)CC1 was read as HADH2 inhib 2%, CRE-bla Fsk inconclusive, AID923 0%, 4-MU autofl inactive, HSD17B inhib 2% and A350 autofl inactive.
Screening c1ccc(-c2cnc(-c3ccc(-c4ncc(-c5ccccc5)o4)cc3)o2)cc1 returned HADH2 inhib 15%[11.4 µM], CRE-bla Fsk -2%[7.6 µM], AID923 17%[11.5 µM], 4-MU autofl 3.9e-08M*, HSD17B inhib 14%[11.4 µM] and A350 autofl 4.8e-08M*.
`COc1ccc(C(=O)N2CCC3(CC2)CN(c2ccccc2)C3)cc1` gave HADH2 inhib 1%, CRE-bla Fsk -17%, AID923 10%, 4-MU autofl inactive, HSD17B inhib -1% and A350 autofl inactive.
N#Cc1cccc(NC(=O)N2CCCC3(CCN(C(=O)c4csnn4)CC3)C2)c1 was read as HADH2 inhib -4%, CRE-bla Fsk 4%, AID923 5%, 4-MU autofl inactive, HSD17B inhib 9% and A350 autofl inactive.
For C=C[C@](C)(O)CCC=C(C)C the results were AID923 -2% and HSD17B inhib -3%.
O=C(CCCOc1ccc(Cl)cc1Cl)NCCCO was read as HADH2 inhib 10%, CRE-bla Fsk -4%, AID923 -2%, 4-MU autofl 3.1e-08M*, HSD17B inhib -12% and A350 autofl 4.2e-08M*.
